Measurements as given in PubChem BioAssay AID602247 (The Scripps Research Institute Molecular Screening Center, 2012).
In all, about 360,000 compounds went through this assay and about 80 (0.02%) were called active.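 Rule for the calls: active = activation above the run cutoff, the mean activation of all test compounds plus 3 SD (cut at about 40% in these data); inactive = the rest.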 What follows is part of a selection rich in actives, with near analogues and random picks from the rest.

Assay: ATP EC20 calcium response enhancers, parental CHO-K1 – cell-based, Fluo-8 calcium fluorescence, full deck, 1536-well, counter-screen for M1 PAM project, primary screen (AID 602247);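 note: peak over basal fluorescence ratio in a 140 s read after ATP addition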
Conditions: parental CHO-K1, ATP EC20, Fluo-8 calcium fluorescence; at 3 µM; active compounds read high; 0% at ATP EC20, 100% at ATP max

With COc1ccc(C)cc1N(CC(=O)N1CCCC1)S(=O)(=O)c1ccccc1 as the molecule, how does the activation read?
Its activation is 9.46% (inactive).

For CCOc1cc(C2C(C(=O)OC(C)C)=C(C)NC3=C2C(=O)CCC3)cc([N+](=O)[O-])c1O (centres undefined), which activation is on record?
Its activation is 14.9% (inactive).

For O=C(Nc1ccc(Br)cc1F)C1CC(=O)N(C2CCCCC2)C1 (centres undefined), which activation is on record?
The activation was 9.78% (inactive).

For Cc1cccc([C@H]2[C@@H]3C=CC[C@@H](C)[C@@H]3C(=O)N2Cc2ccccc2)c1, which activation is on record?
The activation was -0.48% (inactive).

Which activation does the source give for OC1CCCN(c2ncnc3c2nnn3Cc2c(F)cccc2Cl)C1 (centres undefined) here?
Its activation is 20.4% (inactive).

With COc1ccc(N2CC(C(=O)NCCS(=O)(=O)N3CCN(c4ccccc4)CC3)CC2=O)cc1 (centres undefined) as the molecule, how does the activation read?
Its activation is -1.18% (inactive).

With O=C1c2ccccc2C(=O)N1CCc1nn[nH]n1 as the molecule, how does the activation read?
The activation was 16.6% (inactive).

For CCOC(=O)C1(Cc2ccc(O)cc2)NC(c2ccccc2F)C2C(=O)N(C)C(=O)C21 (centres undefined), which activation is on record?
The activation was 24% (inactive).

For CCC(C)NC(=O)C1CCC(=O)N1Cc1ccc(C)cc1 (centres undefined), which activation is on record?
Its activation is 19.6% (inactive).

With Nc1nc(O)c(CC(=O)O)s1 as the molecule, how does the activation read?
The activation was 1.33% (inactive).

For CCOc1ccccc1-c1cc(C(=O)N/N=C(\C)c2cccnc2)c2ccccc2n1, which activation is on record?
Its activation is 15.1% (inactive).

Which activation does the source give for CCc1ccc(N2CC(C(=O)NC3=NCCS3)CC2=O)cc1 (centres undefined) here?
The activation was -0.63% (inactive).

Which activation does the source give for O=C1c2cccc3cccc(c23)C(=O)N1c1cccc(O)c1 here?
The activation was 12.7% (inactive).

With O=C(CCS(=O)(=O)c1ccccc1Cl)Nc1ccc(S(=O)(=O)Nc2ncccn2)cc1 as the molecule, how does the activation read?
Its activation is 7.81% (inactive).

With CC(OC(=O)CNC(=O)c1cccc(F)c1)C(=O)NC1CCCCC1C (centres undefined) as the molecule, how does the activation read?
The activation was 10.1% (inactive).

With NC(=O)C1(Nc2ccc(-c3ccccc3)cc2)CCCC1 as the molecule, how does the activation read?
Its activation is 0.81% (inactive).

Which activation does the source give for COc1ccccc1N1CCC(N2CCN(CC(C)(C)C)C(CCO)C2)CC1 (centres undefined) here?
Its activation is 15.1% (inactive).

With CC(C)(C)c1ccc(/C=C2\Oc3c(ccc(O)c3CN3CCN(CCO)CC3)C2=O)cc1 as the molecule, how does the activation read?
Its activation is 4.37% (inactive).

For O=C(CC(NCCN1CCOCC1)C(=O)O)Nc1cccc(Cl)c1 (centres undefined), which activation is on record?
Its activation is 20.9% (inactive).

Which activation does the source give for Cc1ccc(C(C)C)c(OCCSc2nc3ccccc3n2CC(=O)O)c1 here?
Its activation is 1.93% (inactive).

Which activation does the source give for O=C(CSCc1ccccc1Cl)NNC(=O)c1ccccc1 here?
The activation was 2.85% (inactive).

With CCCCOc1ccc(C(=O)NCC(=O)OCC(=O)c2c(N)n(C)c(=O)n(C)c2=O)cc1 as the molecule, how does the activation read?
The activation was -1.27% (inactive).

With COCCn1c(=O)[nH]c2cc(C(=O)NCc3cccnc3)ccc2c1=O as the molecule, how does the activation read?
Its activation is 6.89% (inactive).

With CCOc1ccccc1NC(=O)NC1CCCCCCC1 as the molecule, how does the activation read?
The activation was 20% (inactive).
